The results in this text go back to PubChem BioAssay (NCATS).

Assay [1] addresses Atrial natriuretic peptide receptor 1 (Homo sapiens) (UniProt P16066). The experiment in a line: Natriuretic polypeptide receptor (hNpr1) antagonism - Pilot screen (AID 1347049; calls by dose curve;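 note: agonist-evoked cGMP luminescence read 20 min after hNppA addition; series mostly up to about 58 µM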). A digest of the protocol: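 cGMP-sensor HEK293/hNpr1 cells, 1500/well, plated overnight at 37C. 2% GloSensor reagent, 2 h RT. Compound (23 nL pin transfer) 30 min RT, baseline luminescence pre-read. 0.1 nM hNppA, 20 min RT, post-read.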

Assay [2] can be described thus: NS1 protein of Zika virus - qHTS assay to identify small molecule inhibitors in human HEK 293 cells (AID 1347053). Note: nearly all actives have a fitted effect of over 55% in size. Note: potency is the fitted concentration of half-maximal effect. A digest of the protocol: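 Read-out is a two-antibody TR-FRET for ZIKV NS1, normalized between uninfected cells and infected cells. Compound added 1 h before MR766 infection at MOI 0.5; human HEK 293 cells incubated 24 h, 37 C.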
The target in assay [3] is T1, Tyrosine-protein phosphatase non-receptor type substrate 1 (Homo sapiens) + Leukocyte surface antigen CD47 (Homo sapiens) (UniProt P78324+Q08722). The assay can be described thus: CD47-SIRPalpha protein protein interaction - LANCE assay qHTS validation (AID 1347057; active = well fitted curve in the direction sought with a large enough effect in the signal ratio, with a control signal flat, not every such curve was filed as active; the % refers to the signal ratio; note: series mostly up to about 38 µM). A digest of the protocol: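 Inhibition of soluble CD47/SIRPalpha ectodomain association by titrated compounds, measured as 665/615 nm time-resolved FRET ratio after sequential 30 min room-temperature incubations.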

Assay [4] has as its target Parathyroid hormone/parathyroid hormone-related peptide receptor (Homo sapiens) (UniProt Q03431). The experiment in a line: qHTS for PTHR1 Agonists: Optimization Screen against the NCGC LOPAC library (AID 1347079).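 Note: GloSensor cAMP luminescence in HEK-293 GP2 cells expressing human PTHR1 with IBMX.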 A digest of the protocol:
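HEK-293 GP2 cells, PTHR1 + GloSensor cAMP; 3000 cells/well, o/n. Luciferin + IBMX 0.5mM each (stock), 1 hr 37C. Cpd titration, 1 hr 37C. Lum after 15 min RT. Ctrl M-PTH(1-15) top 10uM.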

Assay [5] can be described thus: qHTS of pediatric cancer cell lines to identify multiple opportunities for drug repurposing: Primary screen for DAOY cells (AID 1347090). Note: nearly all actives have a fitted effect of over 55% in size. Note: potency is the fitted concentration of half-maximal effect. In a few lines: (§1)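 Viability measured as metabolically active cells via CellTiter-Glo luminescence following 48 hours of compound exposure, 11-point dilutions in confirmatory testing. 500-1,000 cells/well plated 5 hours before dosing; controls were DMSO and 2.3 µM bortezomib.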

Assay [6] in a line: qHTS of pediatric cancer cell lines to identify multiple opportunities for drug repurposing: Primary screen for SJ-GBM2 cells (AID 1347091). Note: potency is the fitted concentration of half-maximal effect. In a few lines: as §1
A short description of assay [7]: qHTS of pediatric cancer cell lines to identify multiple opportunities for drug repurposing: Primary screen for A673 cells (AID 1347092). Note: nearly all actives have a fitted effect of over 45% in size. Note: potency is the fitted concentration of half-maximal effect. In a few lines:
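Cells are plated, rested 5 h, dosed by pintool, incubated 48 h, then lysed with CellTiter-Glo and read by luminescence. DMSO is the neutral control; bortezomib at 2.3 uM final is the positive control.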

The nature of assay [8]: qHTS of pediatric cancer cell lines to identify multiple opportunities for drug repurposing: Primary screen for SK-N-MC cells (AID 1347093). Note: potency is the fitted concentration of half-maximal effect. A digest of the protocol: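 Metabolically active cells were quantified by ATP-dependent luminescence (CellTiter-Glo, 15 min at room temperature) following 48 h treatment. Cells had been plated at 500-1,000 per well and settled for 5 h beforehand.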

Assay [9] in a line: qHTS of pediatric cancer cell lines to identify multiple opportunities for drug repurposing: Primary screen for BT-37 cells (AID 1347094). Note: potency is the fitted concentration of half-maximal effect. A digest of the protocol:
(§2)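 Following a 5-hour attachment period, cells at 500-1,000/well received compounds and were cultured for 48 hours. CellTiter-Glo was added and luminescence read to estimate viable, metabolically active cells.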

The nature of assay [10]: qHTS of pediatric cancer cell lines to identify multiple opportunities for drug repurposing: Primary screen for NB-EBc1 cells (AID 1347095). Note: potency is the fitted concentration of half-maximal effect. In a few lines:
as §2

A short description of assay [11]: qHTS of pediatric cancer cell lines to identify multiple opportunities for drug repurposing: Primary screen for U-2 OS cells (AID 1347096). Note: nearly all actives have a fitted effect of over 50% in size. Note: potency is the fitted concentration of half-maximal effect. A digest of the protocol: (§3)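 Viability after 48 h compound treatment at 37C, 500-1,000 cells/well, read as ATP luminescence with CellTiter-Glo. Primary screens used 11-point (MIPE, 0.78 nM-46 µM) or 8-point (NPC, 0.59 nM-46 µM) final concentrations; follow-up screens used 11-point dilutions.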

A short description of assay [12]: qHTS of pediatric cancer cell lines to identify multiple opportunities for drug repurposing: Primary screen for Saos-2 cells (AID 1347097). Note: nearly all actives have a fitted effect of over 40% in size. Note: potency is the fitted concentration of half-maximal effect. In a few lines: as §2
Assay [13] is described as follows: qHTS of pediatric cancer cell lines to identify multiple opportunities for drug repurposing: Primary screen for SK-N-SH cells (AID 1347098). Note: nearly all actives have a fitted effect of over 65% in size. Note: potency is the fitted concentration of half-maximal effect. In a few lines:
(§4)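 Cells (500-1,000/well) rested 5 h, then received compounds for 48 h; metabolically active cells were measured by CellTiter-Glo luminescence. Final concentrations spanned up to 46 µM (MIPE, 11-point) or 0.59 nM-46 µM (NPC, 8-point) in primary screens, 11-point in follow-ups.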

The nature of assay [14]: qHTS of pediatric cancer cell lines to identify multiple opportunities for drug repurposing: Primary screen for NB1643 cells (AID 1347099). Note: nearly all actives have a fitted effect of over 50% in size. Note: potency is the fitted concentration of half-maximal effect. A digest of the protocol: as §2
Assay [15] is described as follows: qHTS of pediatric cancer cell lines to identify multiple opportunities for drug repurposing: Primary screen for LAN-5 cells (AID 1347100). Note: potency is the fitted concentration of half-maximal effect. In a few lines: as §3
Assay [16] in a line: qHTS of pediatric cancer cell lines to identify multiple opportunities for drug repurposing: Primary screen for BT-12 cells (AID 1347101). Note: nearly all actives have a fitted effect of over 25% in size. Note: potency is the fitted concentration of half-maximal effect. In a few lines:
as §4

The nature of assay [17]: qHTS of pediatric cancer cell lines to identify multiple opportunities for drug repurposing: Primary screen for TC32 cells (AID 1347089). Note: nearly all actives have a fitted effect of over 60% in size. In a few lines: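 Measured quantity: luminescence from CellTiter-Glo, reflecting metabolically active TC32 cells following 48 h of compound. Curves came straight from multi-point titrations, with 8 or 11 points in primary and 11 in confirmatory screening.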

For assay [18], the target named is Atrial natriuretic peptide receptor 2 (Homo sapiens) (UniProt P20594). The assay can be described thus: Natriuretic polypeptide receptor (hNpr2) antagonism - Pilot subtype selectivity assay (AID 1347050; calls by dose curve; note: potency is the fitted concentration of half-maximal effect). In a few lines:
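Luminescence from a genetically encoded cGMP luciferase biosensor in hNpr2-expressing HEK293 cells is read before and 20 min after adding 1 nM hNppC. Test compounds, in interplate 1:5 titrations, are added 30-50 min ahead of the agonist.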

Assay [19] concerns the target T1, Tyrosine-protein phosphatase non-receptor type substrate 1 (Homo sapiens) + Leukocyte surface antigen CD47 (Homo sapiens). The experiment in a line: CD47-SIRPalpha protein protein interaction - Alpha assay qHTS validation (AID 1347059).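 Note: bead proximity luminescence from CD47 binding SIRPalpha after compound preincubation with SIRPalpha.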 A digest of the protocol:
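SIRPalpha-biotin 25 nM + cpd, 30 min RT, dark; add CD47-His 12.5 nM, 30 min; add Ni-NTA/SAV beads 10 ug/mL, 30 min; AlphaScreen. Buffer PBS pH 7.4 + 0.05% IGEPAL CA-630. Non-biotinylated SIRPalpha as control inhibitor.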

The target is the same in assay [20]. The experiment in a line: CD47-SIRPalpha protein protein interaction - HTRF assay qHTS validation (AID 1347058; active = well fitted curve in the direction sought with a large enough effect in the signal ratio, not every such curve was filed as active; the % refers to the signal ratio; note: series mostly up to about 38 µM). A digest of the protocol: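 Soluble extracellular domains (6His-CD47, Avi-tag-biotinylated SIRPalpha) in PBS pH 7.4 with 0.05% IGEPAL CA-630. Compounds were preincubated 30 min at RT with CD47 and anti-His-Eu, then SIRPalpha and SAV-XL665 were added. TR-FRET 665/615 ratio.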

Several values for one entry are separate records, joined by “and”; a condition that tells them apart may be missing. Equal entries are not always repeated. Records with an inconclusive call do not appear. Some structures have more than one record in an assay (separate samples or runs), and their calls can disagree. Activity calls are given as the source filed them. Unless noted, calls come from the whole dose curve; as a rule, active = well fitted curve in the direction sought with a large enough effect; inconclusive = small, poorly fitted or top-dose-only effect, or another doubt; inactive = no such curve, though single readings can be large; an effect the other way counts as inactive or inconclusive.

Atrial natriuretic peptide receptor 1 (Homo sapiens), sequence (P16066 whole entry, looked up): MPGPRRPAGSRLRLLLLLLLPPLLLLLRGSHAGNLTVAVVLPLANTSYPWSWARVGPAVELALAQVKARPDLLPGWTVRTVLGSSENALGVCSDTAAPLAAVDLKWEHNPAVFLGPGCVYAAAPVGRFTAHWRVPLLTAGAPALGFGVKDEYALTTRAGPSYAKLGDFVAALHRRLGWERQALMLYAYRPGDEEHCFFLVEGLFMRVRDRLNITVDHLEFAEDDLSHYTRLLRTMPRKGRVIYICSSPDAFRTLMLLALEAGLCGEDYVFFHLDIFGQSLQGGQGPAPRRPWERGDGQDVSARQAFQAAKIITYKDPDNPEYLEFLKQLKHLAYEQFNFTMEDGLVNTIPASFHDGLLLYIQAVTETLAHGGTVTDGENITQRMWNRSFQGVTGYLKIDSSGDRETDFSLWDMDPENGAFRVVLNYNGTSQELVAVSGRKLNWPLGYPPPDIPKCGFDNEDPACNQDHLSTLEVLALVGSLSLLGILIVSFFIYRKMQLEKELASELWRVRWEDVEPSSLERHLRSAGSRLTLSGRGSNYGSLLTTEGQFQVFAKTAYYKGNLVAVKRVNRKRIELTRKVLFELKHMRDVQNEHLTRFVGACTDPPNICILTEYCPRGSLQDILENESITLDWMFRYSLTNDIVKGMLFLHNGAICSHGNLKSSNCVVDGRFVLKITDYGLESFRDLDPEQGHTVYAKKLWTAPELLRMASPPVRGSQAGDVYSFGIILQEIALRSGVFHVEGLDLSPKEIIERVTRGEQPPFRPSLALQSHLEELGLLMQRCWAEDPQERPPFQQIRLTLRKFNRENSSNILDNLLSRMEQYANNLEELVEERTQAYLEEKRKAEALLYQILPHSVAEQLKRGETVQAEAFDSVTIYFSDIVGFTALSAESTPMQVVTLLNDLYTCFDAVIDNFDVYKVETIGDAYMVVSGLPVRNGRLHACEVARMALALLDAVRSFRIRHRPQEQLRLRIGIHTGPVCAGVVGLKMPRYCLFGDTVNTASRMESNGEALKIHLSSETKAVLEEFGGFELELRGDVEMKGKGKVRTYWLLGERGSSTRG
T1 sequence (P78324 whole entry, looked up, the tested form may be a part): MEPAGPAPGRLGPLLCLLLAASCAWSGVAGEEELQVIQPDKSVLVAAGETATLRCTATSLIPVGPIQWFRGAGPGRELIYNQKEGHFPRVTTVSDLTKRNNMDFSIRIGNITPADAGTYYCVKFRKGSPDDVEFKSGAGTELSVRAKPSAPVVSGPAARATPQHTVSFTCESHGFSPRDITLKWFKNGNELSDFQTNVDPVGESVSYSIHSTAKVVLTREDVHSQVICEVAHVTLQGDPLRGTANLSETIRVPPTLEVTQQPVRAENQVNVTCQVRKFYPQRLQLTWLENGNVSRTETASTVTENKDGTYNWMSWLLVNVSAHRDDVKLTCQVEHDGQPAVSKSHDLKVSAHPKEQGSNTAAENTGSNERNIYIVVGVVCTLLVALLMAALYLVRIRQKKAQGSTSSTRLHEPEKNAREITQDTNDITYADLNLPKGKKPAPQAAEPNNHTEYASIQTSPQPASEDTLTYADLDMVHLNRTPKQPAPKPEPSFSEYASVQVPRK
T1 sequence (Q08722 whole entry, looked up, the tested form may be a part): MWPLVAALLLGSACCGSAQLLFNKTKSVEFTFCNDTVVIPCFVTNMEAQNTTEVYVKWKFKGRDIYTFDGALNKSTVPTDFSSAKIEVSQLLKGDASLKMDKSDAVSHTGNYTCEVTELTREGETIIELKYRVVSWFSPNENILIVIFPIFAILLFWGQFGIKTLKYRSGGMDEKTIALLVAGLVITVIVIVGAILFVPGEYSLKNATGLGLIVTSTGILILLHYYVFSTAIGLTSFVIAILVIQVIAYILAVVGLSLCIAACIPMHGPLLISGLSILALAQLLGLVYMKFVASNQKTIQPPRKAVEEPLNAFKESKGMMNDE
Parathyroid hormone/parathyroid hormone-related peptide receptor (Homo sapiens), sequence (Q03431 whole entry, looked up): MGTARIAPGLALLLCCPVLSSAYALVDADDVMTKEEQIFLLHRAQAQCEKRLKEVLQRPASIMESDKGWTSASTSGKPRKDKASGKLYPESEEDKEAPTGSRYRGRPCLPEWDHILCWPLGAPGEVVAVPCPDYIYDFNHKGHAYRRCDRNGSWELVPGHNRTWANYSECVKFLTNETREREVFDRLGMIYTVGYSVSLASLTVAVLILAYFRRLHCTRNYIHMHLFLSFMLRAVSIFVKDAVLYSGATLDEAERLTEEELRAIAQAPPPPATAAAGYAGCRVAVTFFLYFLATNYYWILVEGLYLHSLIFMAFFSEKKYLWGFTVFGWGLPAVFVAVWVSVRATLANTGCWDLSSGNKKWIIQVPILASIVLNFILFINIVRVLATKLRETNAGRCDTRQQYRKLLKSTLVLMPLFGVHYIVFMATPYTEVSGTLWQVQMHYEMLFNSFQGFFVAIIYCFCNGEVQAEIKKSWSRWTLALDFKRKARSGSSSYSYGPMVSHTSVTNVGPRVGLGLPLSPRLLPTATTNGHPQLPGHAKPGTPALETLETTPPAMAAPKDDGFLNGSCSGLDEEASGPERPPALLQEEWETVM
Atrial natriuretic peptide receptor 2 (Homo sapiens), sequence (P20594 whole entry, looked up): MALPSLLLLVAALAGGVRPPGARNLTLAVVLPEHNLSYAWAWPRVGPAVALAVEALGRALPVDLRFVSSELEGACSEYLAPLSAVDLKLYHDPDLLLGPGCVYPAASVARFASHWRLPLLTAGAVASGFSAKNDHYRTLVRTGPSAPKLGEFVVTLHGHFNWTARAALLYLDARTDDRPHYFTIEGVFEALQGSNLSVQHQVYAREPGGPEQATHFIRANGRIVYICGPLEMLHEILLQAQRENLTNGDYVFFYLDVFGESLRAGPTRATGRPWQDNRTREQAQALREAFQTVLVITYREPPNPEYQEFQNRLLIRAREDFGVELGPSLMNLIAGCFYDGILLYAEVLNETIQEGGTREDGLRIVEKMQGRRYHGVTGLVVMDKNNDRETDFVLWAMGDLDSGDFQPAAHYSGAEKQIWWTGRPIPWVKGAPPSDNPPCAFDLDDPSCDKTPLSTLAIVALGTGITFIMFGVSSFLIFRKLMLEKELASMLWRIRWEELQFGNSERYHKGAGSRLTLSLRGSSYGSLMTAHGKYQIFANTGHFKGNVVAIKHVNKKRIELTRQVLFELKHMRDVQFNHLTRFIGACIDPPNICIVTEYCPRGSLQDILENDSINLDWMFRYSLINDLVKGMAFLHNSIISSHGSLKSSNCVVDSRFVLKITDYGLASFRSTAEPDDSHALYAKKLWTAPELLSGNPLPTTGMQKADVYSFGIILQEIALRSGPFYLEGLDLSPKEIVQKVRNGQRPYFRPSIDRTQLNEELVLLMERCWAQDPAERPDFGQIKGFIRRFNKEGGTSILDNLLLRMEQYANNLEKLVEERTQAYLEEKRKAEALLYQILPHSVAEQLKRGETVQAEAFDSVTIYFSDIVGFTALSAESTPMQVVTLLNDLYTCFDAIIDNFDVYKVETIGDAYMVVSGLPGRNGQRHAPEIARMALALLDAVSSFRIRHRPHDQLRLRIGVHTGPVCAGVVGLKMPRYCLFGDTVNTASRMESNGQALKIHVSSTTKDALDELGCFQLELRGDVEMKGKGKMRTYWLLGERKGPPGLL

Regarding `CC#C[C@]1(O)CC[C@H]2[C@@H]3CCC4=CC(=O)CCC4=C3[C@@H](c3ccc(N(C)C)cc3)C[C@@]21C`, the Potency result in assay [1], in assay [2], in [4] and in [14] was “inactive” in each case. Also, the outcome in assay [3] was inactive. Besides, the Potency in assay [5] is 0.469 µM (active); in [6] it was 1.05 µM (active); in assay [7] it was 26.6 µM (active) and 118 nM (active); in [8] it was 118 nM (active); in assay [9], 243 nM (active); in assay [10] it was 0.526 µM (active). For the same molecule, the Potency in [11] was 0.935 µM (active); in assay [12], 2.64 µM (active); in [13] it was 242 nM (active); in assay [15], 16.8 µM (active) and 209 nM (active); in assay [16], 685 nM (active).

As for `C[C@@H]1CC(=O)NN=C1c1ccc(NN=C(C#N)C#N)cc1`, the Potency entry is “inactive and 14.8 µM (active)” in [2]; 26.6 µM (active) in [5]; 23.5 µM (active) in [7]; 18.7 µM (active) in [12]; 26.4 µM (active) in [14]; 21.9 µM (active) and 27.6 µM (active) and 24.3 µM (active) in assay [16]. The Potency entry in assay [17], in assay [9] and in [11] was “inactive” each time.

`CN(C)CCCN1c2ccccc2CCc2ccc(Cl)cc21`: the Potency was 7.36 µM (active) in assay [18]; 23.7 µM (active) in assay [6]; 0.469 µM (active) in assay [7]; 332 nM (active) and 23.7 µM (active) in [8]; 12.2 µM (active) and 24.6 µM (active) in assay [9]; 16.8 µM (active) in assay [12]. The Potency in assay [13] was 1.52 µM (active) and 24.4 µM (active); in [16] it was 19.3 µM (active) and 15.5 µM (active). Also, the Potency result in [2], in assay [4], in assay [17] and in [10] was “inactive” in each case.

On to `Clc1ccc2nsnc2c1NC1=NCCN1`, for which the Potency result in [1], in assay [18], in assay [2], in assay [4], in assay [6] and in assay [7] was “inactive” each time. Also, the Potency entry in assay [9], in assay [10], in assay [11], in assay [12], in [13] and in [14] was “inactive” in each case. In addition, the Potency entry in assay [15] and in [16] was “inactive” in each case.

Regarding `CCOC(=O)Nc1ccc(NCc2ccc(F)cc2)nc1N`, the Potency result in [18], in [2], in assay [19], in [4], in assay [17] and in assay [5] was “inactive” throughout. The Potency result in assay [6], in assay [8], in assay [9], in [10], in [11] and in assay [12] was “inactive” throughout. The Potency entry in [13], in [14], in assay [15] and in [16] was “inactive” each time. For the same molecule, the outcome in [3] was inactive.

With `Cc1cnc(C(=O)NCCc2ccc(S(=O)(=O)NC(=O)NC3CCCCC3)cc2)cn1`, the Potency result in [1], in [18], in assay [2], in assay [4], in assay [5] and in assay [6] was “inactive” in each case. Besides, the Potency result in assay [7], in assay [8], in assay [9], in assay [10], in assay [11] and in assay [12] was “inactive” each time. For the same molecule, the Potency result in assay [13], in assay [14], in assay [15] and in [16] was “inactive” each time.

As for `Nc1nnc(-c2cccc(Cl)c2Cl)c(N)n1`, the Potency entry in assay [2], in assay [19], in [4], in assay [17], in assay [5] and in [6] was “inactive” each time. Further, the Potency result in [7], in [9], in assay [10], in [11], in assay [12] and in assay [13] was “inactive” in each case. Besides, the Potency entry in assay [14], in [15] and in [16] was “inactive” each time. The result in assay [3] and in [20] was inactive.

On to `CC(COc1ccccc1)N(CCCl)Cc1ccccc1` (stereo not drawn), for which the Potency result in [1], in assay [18], in [2], in [4], in assay [5] and in assay [6] was “inactive” throughout. Moreover, the Potency entry in assay [8], in assay [11], in assay [13], in [14] and in assay [15] was “inactive” each time. Further, the Potency in [16] is 9680 nM (active).
